The source of these data is PubChem BioAssay AID1857 (The Scripps Research Institute Molecular Screening Center, 2009).

Each structure is given as a SMILES string. The whole screen tested about 1,300 compounds, of which about 290 (22%) were called active.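 Rule for the calls: active = inhibition above the mean of all tested compounds plus 3 SD (cut at about 19% in these data); inactive = the rest.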 Not all results are given here.

This experiment deals with VIM-2 metallo-beta-lactamase (Pseudomonas aeruginosa). Kind of experiment: VIM-2 CCF2 hydrolysis inhibition, orthogonal readout – biochemical, FRET, epi-absorbance artifact exclusion, artefact control for selective VIM-2 inhibitor project, confirmation (AID 1857).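 Note: 0% = VIM-2 plus DMSO and 100% = no enzyme wells.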 To be noted: purified VIM-2, CCF2 FRET substrate hydrolysis; at 5.6 µM; hits give high values.
One may read the inhibition as the change of the read-out against control, counted positive when it falls. On to `CC(C)(C)CC(=O)Nc1nnc(SCC(=O)NCc2cccs2)s1`, for which the inhibition was 45.5% (active). To `Cc1cc(C)c2nc3nc(C)cc(C)c3c(N)c2c1` belongs -10.3% (inactive); to `CCC1CCCCN1CCCNC(=O)c1cc2c(Cl)nc3ccccc3c2s1` (configuration not stated), 3.62% (inactive); to `CCN1CCCC1CNC(=O)c1cc2c(=O)n(C)c3ccccc3c2n1C` (configuration not stated), -2.42% (inactive).

As for `COc1nc(N=C(N)N)nc2c(C)cccc12`, the inhibition is -4.99% (inactive). With `CCOC(=O)N1CCN(C(=O)C2CCN(c3ncnc4c3sc3cccc(F)c34)CC2)CC1` the figure was 1.58% (inactive); with `COc1cc(-c2nn3c(-c4cccc(C)c4)nnc3s2)cc(OC)c1OC`, 22.2% (active). As to `CCCc1ccc(OCCNC(=O)c2ccco2)cc1`, the inhibition is -1.44% (inactive). For `Cc1cc([N+](=O)[O-])c(-c2ccc(/C=N/n3cnnc3)o2)cc1Cl`, the inhibition was -0.73% (inactive). To `CN(C)CCNc1ccc(-c2n[nH]c(=O)c3ccccc23)cc1[N+](=O)[O-]` belongs -1.97% (inactive).

For the compound `COC(=O)c1ccc(-c2noc(CN(Cc3ccccn3)CC3CCCO3)n2)cc1` (configuration not stated), the inhibition is -11.9% (inactive). With `CCN(CC)CCOc1ccc2c(c1)C(=NNC(=O)c1ccccn1)c1cc(OCCN(CC)CC)ccc1-2` the figure was 2.33% (inactive). As for `COc1cc(NC(=O)C2=C(C)OCCS2)c(Cl)cc1C(=O)NCCN1CCN(C)CC1`, the inhibition is 2.07% (inactive). With `CCN1CCN(CCNC(=O)c2ccc3c(c2)NC(=O)/C(=C\c2ccc(OC)c(OC)c2)S3)CC1` the figure was 31% (active); with `O=C(NCCCN1CCOCC1)c1cnn2c(-c3ccccc3)cc(-c3ccccc3)nc12`, -2.83% (inactive).

Turning to `CNC(=O)c1ccsc1NC(=O)c1ccc(S(=O)(=O)N2CCOCC2)cc1`, the inhibition is 37.1% (active). As for `O=C(COc1cc2oc(=O)c3c(c2cc1Cl)CCC3)NCCCN1CCOCC1`, the inhibition was -0.64% (inactive).

`Cc1ccc2nc(C)c3c(c2c1)N(c1ccccc1)CC3`: the inhibition is -1.46% (inactive).

Take `C=CCn1c(-c2ccccc2OCC)n[nH]c1=S`: the inhibition was 40.4% (active).

As to `CCN(CC)c1ccc2cc(C(N)=O)/c(=N\NC(=O)c3ccncc3)oc2c1`, the inhibition is 11.1% (inactive). With `CN1CCN(c2ccc(NC(=O)c3ccc4c(c3)[nH]c(=O)n4Cc3ccc(F)cc3)cc2)CC1` the figure was -0.35% (inactive); with `COc1ccc(/C=N/N(C)C2=NS(=O)(=O)c3ccccc32)cc1OC`, -2.83% (inactive). With `Cc1cc(NCc2ccco2)n2c(nc3ccccc32)c1C#N` the figure was -12.9% (inactive); with `COc1ccc(Cc2nnc(NS(=O)(=O)Cc3ccccc3)s2)cc1`, 29.2% (active). With `Cc1ccc(Cl)cc1-c1ccc(/C=N/n2cnnc2)o1` the figure was -0.56% (inactive).

Consider `Nc1cccc2c1C(=O)N(Cc1nnc(-c3ccccc3Br)o1)C2=O`, for which the inhibition is 29.6% (active). To `CCOc1cc(/C=C2\SC(N3CCCCC3)=NC2=O)ccc1O` belongs 1.41% (inactive). For `NC(=O)C1CCN(C(=O)COc2ccc3c4c(c(=O)oc3c2)CCC4)CC1`, the inhibition was -2.54% (inactive). With `O=C(NC(=S)Nc1ccccc1C(=O)O)c1ccc(-c2ccc(Br)cc2)o1` the figure was 11.2% (inactive); with `CCc1cc(=O)oc2cc(C)cc(OCC(=O)N3CCC[C@@H]3C(=O)O)c12`, 32.9% (active); with `COC(=O)c1c(NC(=O)c2ccc(S(=O)(=O)N3CCOCC3)cc2)sc2c1CCN(C(C)C)C2`, 1.2% (inactive).

For the compound `Cc1nc2ccccc2c2oc(C(=O)NCCCN3CCC(C)CC3)cc12`, the inhibition is 1.71% (inactive). To `Cn1c2ccccc2c(=O)c2c(O)cccc21` belongs -1.24% (inactive); to `CC(NS(=O)(=O)c1ccccc1)c1n[nH]c(=S)n1-c1ccccc1` (configuration not stated), 38.4% (active). To `Cn1c(=O)c2c(nc(N3CCOCC3)n2CCNC2=NCCC2)n(C)c1=O` belongs 1.09% (inactive); to `COc1ccc(CCn2c(=N)c(C(=O)NCC3CCCO3)cc3c(=O)n4cccc(C)c4nc32)cc1OC` (configuration not stated), -3.31% (inactive). In the case of `CC(=O)c1ccc(-c2ccc(Cn3c(C)nc4cc(N)c(C)nc43)cc2)cc1`, the inhibition is 42.1% (active).

As to `Nc1nnc2c(C(F)(F)F)nc3ccccc3n12`, the inhibition was 2.08% (inactive).

With `Cc1cccn2c(=O)c(C=O)c(Nc3ccc(S(N)(=O)=O)cc3)nc12`, the inhibition was 2.01% (inactive).

Take `Fc1ccc(-c2ccc(CNCc3ccccn3)o2)cc1Cl`: the inhibition is -13.3% (inactive). To `O=c1[nH]c(-c2ccccc2)c(-c2ccccc2)[nH]1` belongs -3.81% (inactive); to `CCOc1cc(/C=C2\SC(N3CCCC(C)C3)=NC2=O)ccc1O` (configuration not stated), -2.85% (inactive).

Take `O=C1Nc2cc(C(=O)N3CCC(N4CCCCC4)CC3)ccc2S/C1=C\c1ccccc1`: the inhibition is 53.6% (active). Take `CC1CCCC(C)N1CCCNC(=O)c1cc2c(=O)n(C)c3ccccc3c2n1C` (configuration not stated): the inhibition was -7.42% (inactive).

With `Cn1c(-c2sccc2OCc2cccc(C(F)(F)F)c2)n[nH]c1=S`, the inhibition is 58.2% (active).

As for `COc1ccc(Nc2cc(C)nc(-n3nc(C)cc3C)n2)cc1`, the inhibition was -53.5% (inactive).

As to `CCOCCCNc1c(CC)c(C)c(C#N)c2nc3ccccc3n12`, the inhibition was 0.59% (inactive). With `COc1cc(/C=N/Nc2nn3cnnc3c3ccccc23)cc(OC)c1OC` the figure was 0.17% (inactive); with `COc1ccc(-c2nn3c(-c4ccccc4)nnc3s2)cc1OC`, 1.85% (inactive); with `CCN1CCN(C(=O)Cn2nc(C)n3c(cc4c(OC)cccc43)c2=O)CC1`, 1.55% (inactive). To `Cc1cc(-c2ccc(/C=N/n3cnnc3)o2)c([N+](=O)[O-])cc1C` belongs -2.34% (inactive). In the case of `Clc1cc(-c2ccc(/C=N/n3cnnc3)o2)ccc1Br`, the inhibition was -1.55% (inactive).
